# From article PMC7862700, “An all-to-all approach to the identification of sequence-specific readers for epigenetic DNA modifications on cytosine”
# Columns and labels:
# Assay in all cases: DAPPL (digital affinity profiling via proximity ligation, sequencing); 10 mM Tris-HCl pH 7.5, 50 mM NaCl, 1 mM DTT, 4% glycerol, room temperature, 30 min; GST-TFs on glutathione beads, 16-mer random dsDNA library, 0.1% formaldehyde crosslink after washing; high values mean tight binding
# FLI1 = biological target: T1, FLI1 (Homo sapiens, UniProt Q01543 1-452); conditions: protein: recombinant; tags: N-terminal GST; dsDNA, one strand shown
# T1 sequence: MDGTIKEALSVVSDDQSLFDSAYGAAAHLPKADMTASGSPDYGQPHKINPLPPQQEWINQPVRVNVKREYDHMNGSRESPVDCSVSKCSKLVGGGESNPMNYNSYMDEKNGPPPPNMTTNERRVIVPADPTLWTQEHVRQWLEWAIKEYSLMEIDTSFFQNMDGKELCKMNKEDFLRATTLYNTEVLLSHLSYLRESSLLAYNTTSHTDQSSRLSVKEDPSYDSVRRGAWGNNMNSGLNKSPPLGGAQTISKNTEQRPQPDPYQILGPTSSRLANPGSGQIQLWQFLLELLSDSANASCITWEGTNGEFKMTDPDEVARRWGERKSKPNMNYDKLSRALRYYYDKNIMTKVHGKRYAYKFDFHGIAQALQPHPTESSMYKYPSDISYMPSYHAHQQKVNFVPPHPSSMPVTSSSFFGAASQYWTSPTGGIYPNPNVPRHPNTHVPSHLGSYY
# How it was run: (§1)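 GST fusions of human transcription factors were expressed in yeast and captured with glutathione beads. Once given DNA barcodes and pooled alongside a tag-only sample, they were incubated for 30 min at room temperature with 200 nmole of a random double-stranded 16-mer DNA library in Tris/NaCl/DTT/glycerol buffer, then washed, crosslinked (0.1% formaldehyde), proximity-ligated, PCR-amplified and sequenced on an Illumina NextSeq500. The binding signal of each hexamer is its read frequency for a factor divided by its frequency for the tag-only sample.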
# ELK1 = biological target: T2, ELK1 (Homo sapiens, UniProt P19419 1-428); conditions: protein: recombinant; tags: N-terminal GST; dsDNA, one strand shown
# T2 sequence: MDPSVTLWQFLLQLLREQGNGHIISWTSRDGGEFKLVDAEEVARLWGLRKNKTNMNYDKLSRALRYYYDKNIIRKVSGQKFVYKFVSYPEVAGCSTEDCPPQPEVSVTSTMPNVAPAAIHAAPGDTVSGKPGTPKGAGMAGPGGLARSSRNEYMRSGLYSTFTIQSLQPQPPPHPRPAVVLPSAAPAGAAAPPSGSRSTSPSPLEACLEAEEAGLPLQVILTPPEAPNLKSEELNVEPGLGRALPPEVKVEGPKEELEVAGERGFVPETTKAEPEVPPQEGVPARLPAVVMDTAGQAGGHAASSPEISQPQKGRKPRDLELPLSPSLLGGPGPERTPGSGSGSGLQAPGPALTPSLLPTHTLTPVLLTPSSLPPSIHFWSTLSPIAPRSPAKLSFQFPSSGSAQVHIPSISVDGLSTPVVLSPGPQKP
# How it was run: as §1
# GABPA = biological target: T3, GABPA (Homo sapiens, UniProt Q06546 1-454); conditions: protein: recombinant; tags: N-terminal GST; dsDNA, one strand shown
# T3 sequence: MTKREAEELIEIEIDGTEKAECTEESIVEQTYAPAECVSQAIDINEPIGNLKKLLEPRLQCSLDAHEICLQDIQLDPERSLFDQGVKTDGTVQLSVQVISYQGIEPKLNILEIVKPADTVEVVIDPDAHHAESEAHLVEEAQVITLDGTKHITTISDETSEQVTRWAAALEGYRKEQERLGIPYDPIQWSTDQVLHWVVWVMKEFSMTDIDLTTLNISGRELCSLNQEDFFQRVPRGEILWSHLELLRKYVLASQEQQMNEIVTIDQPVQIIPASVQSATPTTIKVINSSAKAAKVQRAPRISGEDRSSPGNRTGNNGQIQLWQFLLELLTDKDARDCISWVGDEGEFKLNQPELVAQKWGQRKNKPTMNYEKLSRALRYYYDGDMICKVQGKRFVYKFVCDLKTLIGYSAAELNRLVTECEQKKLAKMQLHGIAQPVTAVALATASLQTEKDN
# How it was run: as §1
# ERG = biological target: T4, ERG (Homo sapiens, UniProt P11308 1-479); conditions: protein: recombinant; tags: N-terminal GST; dsDNA, one strand shown
# T4 sequence: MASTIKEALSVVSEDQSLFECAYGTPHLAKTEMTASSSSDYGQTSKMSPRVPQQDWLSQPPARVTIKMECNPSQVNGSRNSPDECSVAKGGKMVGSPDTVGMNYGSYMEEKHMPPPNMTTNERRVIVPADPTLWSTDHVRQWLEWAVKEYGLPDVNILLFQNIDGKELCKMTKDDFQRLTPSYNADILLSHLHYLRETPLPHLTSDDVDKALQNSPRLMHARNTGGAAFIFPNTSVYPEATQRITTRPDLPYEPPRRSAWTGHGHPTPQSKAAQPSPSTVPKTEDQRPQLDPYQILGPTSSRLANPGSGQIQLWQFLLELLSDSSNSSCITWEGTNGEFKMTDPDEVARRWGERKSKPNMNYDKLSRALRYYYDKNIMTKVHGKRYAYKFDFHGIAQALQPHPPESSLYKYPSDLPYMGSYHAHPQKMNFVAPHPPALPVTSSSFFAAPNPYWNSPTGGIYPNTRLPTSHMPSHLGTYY
# How it was run: as §1
# ELF1 = ELF1 (Homo sapiens, UniProt P32519 1-619); conditions: protein: recombinant; tags: N-terminal GST; dsDNA, one strand shown
# Chain of ELF1 (P32519 whole entry): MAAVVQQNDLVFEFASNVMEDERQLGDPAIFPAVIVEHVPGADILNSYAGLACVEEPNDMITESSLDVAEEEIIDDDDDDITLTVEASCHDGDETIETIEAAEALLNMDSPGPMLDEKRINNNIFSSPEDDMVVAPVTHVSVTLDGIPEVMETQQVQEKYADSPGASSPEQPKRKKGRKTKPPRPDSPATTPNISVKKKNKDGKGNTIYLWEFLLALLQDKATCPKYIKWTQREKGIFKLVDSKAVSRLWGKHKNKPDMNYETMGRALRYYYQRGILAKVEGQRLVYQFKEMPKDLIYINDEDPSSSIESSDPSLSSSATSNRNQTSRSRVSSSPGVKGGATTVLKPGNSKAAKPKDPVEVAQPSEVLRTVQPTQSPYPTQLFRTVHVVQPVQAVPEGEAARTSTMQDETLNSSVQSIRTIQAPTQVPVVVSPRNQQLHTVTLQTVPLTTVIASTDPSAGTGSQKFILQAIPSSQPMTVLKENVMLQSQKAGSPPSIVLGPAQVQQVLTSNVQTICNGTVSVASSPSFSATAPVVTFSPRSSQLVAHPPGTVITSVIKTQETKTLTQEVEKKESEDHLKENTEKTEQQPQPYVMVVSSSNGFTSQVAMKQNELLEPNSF
# How it was run: as §1
# EHF = biological target: T5, EHF (Homo sapiens, UniProt Q9NZC4 1-300); conditions: protein: recombinant; tags: N-terminal GST; dsDNA, one strand shown
# T5 sequence: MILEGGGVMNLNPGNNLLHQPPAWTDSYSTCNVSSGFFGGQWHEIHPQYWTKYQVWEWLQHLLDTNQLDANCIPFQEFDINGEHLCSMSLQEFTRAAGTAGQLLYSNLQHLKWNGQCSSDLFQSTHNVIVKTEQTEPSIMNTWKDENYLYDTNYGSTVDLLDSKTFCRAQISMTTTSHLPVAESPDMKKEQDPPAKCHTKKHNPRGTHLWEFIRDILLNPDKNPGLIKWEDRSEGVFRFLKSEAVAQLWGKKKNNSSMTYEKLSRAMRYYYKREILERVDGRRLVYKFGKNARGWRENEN
# How it was run: as §1
# SPI1 = SPI1 (Homo sapiens, UniProt P17947 1-270); conditions: protein: recombinant; tags: N-terminal GST; dsDNA, one strand shown
# How it was run: as §1
# SPIB = SPIB (Homo sapiens, UniProt Q01892 1-262); conditions: protein: recombinant; tags: N-terminal GST; dsDNA, one strand shown
# Chain of SPIB (Q01892 whole entry): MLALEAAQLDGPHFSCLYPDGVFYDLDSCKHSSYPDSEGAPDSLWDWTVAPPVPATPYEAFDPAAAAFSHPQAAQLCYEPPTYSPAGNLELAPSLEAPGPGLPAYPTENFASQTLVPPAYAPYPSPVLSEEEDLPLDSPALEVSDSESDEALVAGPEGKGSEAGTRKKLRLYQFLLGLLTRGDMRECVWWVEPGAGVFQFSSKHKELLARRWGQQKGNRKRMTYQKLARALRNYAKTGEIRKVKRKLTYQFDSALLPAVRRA
# How it was run: as §1
# ELK3 = biological target: T6, ELK3 (Homo sapiens, UniProt P41970 1-407); conditions: protein: recombinant; tags: N-terminal GST; dsDNA, one strand shown
# T6 sequence: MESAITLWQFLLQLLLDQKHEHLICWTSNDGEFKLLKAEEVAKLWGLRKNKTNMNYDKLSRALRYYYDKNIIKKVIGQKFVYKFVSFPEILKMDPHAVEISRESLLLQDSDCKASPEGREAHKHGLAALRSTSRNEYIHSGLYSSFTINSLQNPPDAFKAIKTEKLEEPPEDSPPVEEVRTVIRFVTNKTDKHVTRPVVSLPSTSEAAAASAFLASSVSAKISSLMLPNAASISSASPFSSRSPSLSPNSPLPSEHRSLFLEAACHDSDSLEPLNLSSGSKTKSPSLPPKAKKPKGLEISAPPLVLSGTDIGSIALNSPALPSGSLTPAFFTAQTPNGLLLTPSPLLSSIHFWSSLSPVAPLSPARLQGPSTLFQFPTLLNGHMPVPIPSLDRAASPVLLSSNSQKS
# How it was run: as §1
# FEV = biological target: T7, FEV (Homo sapiens, UniProt Q99581 1-238); conditions: protein: recombinant; tags: N-terminal GST; dsDNA, one strand shown
# T7 sequence: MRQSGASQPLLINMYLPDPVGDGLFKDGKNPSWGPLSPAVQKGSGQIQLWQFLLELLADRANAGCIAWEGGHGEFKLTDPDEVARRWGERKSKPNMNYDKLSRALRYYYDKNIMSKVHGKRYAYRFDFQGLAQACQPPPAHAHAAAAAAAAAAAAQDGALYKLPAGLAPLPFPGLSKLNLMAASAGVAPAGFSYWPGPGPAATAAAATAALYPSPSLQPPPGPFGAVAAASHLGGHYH
# How it was run: as §1
# ETV5 = ETV5 (Homo sapiens, UniProt P41161 1-510); conditions: protein: recombinant; tags: N-terminal GST; dsDNA, one strand shown
# Chain of ETV5 (P41161 whole entry): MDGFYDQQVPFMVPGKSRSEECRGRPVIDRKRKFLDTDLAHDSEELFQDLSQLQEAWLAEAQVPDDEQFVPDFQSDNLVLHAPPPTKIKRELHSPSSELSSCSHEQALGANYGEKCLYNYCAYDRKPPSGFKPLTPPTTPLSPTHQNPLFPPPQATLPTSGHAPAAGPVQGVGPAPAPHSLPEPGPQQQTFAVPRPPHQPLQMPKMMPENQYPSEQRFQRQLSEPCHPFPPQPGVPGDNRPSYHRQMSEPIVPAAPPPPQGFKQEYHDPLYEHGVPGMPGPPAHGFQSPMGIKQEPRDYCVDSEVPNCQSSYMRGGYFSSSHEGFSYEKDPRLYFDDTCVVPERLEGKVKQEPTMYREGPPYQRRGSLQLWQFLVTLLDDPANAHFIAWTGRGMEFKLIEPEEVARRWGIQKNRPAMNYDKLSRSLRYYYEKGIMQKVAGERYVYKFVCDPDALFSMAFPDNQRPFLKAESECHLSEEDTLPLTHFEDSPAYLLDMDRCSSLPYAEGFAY
# How it was run: as §1
# HSF1 = HSF1 (Homo sapiens, UniProt Q00613 1-529); conditions: protein: recombinant; tags: N-terminal GST; chain copies: 3; dsDNA, one strand shown
# Chain of HSF1 (Q00613 whole entry): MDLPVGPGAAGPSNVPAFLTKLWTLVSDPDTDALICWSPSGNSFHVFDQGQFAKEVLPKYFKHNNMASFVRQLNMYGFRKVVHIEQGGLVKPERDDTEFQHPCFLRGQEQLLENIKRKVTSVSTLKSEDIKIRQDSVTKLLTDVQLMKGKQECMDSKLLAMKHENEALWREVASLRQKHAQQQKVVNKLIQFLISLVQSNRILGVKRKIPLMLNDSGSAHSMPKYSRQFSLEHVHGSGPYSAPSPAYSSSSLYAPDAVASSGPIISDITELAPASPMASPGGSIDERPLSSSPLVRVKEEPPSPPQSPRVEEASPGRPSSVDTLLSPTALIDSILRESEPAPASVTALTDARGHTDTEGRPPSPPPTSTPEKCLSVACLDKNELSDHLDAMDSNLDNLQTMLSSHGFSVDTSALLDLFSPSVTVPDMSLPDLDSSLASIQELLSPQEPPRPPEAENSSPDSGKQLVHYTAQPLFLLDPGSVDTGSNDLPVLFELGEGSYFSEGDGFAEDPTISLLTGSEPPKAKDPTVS
# How it was run: as §1
# SPIC = biological target: T8, SPIC (Homo sapiens, UniProt Q8N5J4 1-248); conditions: protein: recombinant; tags: N-terminal GST; dsDNA, one strand shown
# T8 sequence: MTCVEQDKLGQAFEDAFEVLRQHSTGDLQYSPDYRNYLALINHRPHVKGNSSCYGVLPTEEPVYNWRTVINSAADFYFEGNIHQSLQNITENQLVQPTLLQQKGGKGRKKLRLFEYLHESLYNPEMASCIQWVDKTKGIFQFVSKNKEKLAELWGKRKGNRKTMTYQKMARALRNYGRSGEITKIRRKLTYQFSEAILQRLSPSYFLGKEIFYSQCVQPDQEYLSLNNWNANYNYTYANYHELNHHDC
# How it was run: as §1
# ELF4 = ELF4 (Homo sapiens, UniProt Q99607 1-663); conditions: protein: recombinant; tags: N-terminal GST; dsDNA, one strand shown
# Chain of ELF4 (Q99607 whole entry): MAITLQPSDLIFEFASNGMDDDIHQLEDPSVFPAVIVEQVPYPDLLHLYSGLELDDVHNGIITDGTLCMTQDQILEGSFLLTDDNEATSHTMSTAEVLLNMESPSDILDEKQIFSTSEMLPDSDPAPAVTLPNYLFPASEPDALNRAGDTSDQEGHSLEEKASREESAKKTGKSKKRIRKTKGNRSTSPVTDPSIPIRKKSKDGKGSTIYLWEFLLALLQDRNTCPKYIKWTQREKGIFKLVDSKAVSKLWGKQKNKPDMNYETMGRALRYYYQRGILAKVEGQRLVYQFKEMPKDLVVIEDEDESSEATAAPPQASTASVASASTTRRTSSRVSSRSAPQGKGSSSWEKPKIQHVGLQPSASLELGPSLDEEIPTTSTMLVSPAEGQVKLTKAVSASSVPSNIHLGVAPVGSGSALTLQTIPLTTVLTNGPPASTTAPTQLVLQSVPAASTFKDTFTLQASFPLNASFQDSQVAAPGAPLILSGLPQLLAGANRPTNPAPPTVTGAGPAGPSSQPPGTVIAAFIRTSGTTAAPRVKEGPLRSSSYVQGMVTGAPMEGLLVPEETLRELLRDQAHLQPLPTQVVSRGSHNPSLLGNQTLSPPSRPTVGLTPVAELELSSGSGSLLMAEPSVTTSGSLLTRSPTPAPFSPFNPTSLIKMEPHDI
# How it was run: as §1
# ELK4 = biological target: T9, ELK4 (Homo sapiens, UniProt P28324-2 1-405); conditions: protein: recombinant; tags: N-terminal GST; dsDNA, one strand shown
# T9 sequence: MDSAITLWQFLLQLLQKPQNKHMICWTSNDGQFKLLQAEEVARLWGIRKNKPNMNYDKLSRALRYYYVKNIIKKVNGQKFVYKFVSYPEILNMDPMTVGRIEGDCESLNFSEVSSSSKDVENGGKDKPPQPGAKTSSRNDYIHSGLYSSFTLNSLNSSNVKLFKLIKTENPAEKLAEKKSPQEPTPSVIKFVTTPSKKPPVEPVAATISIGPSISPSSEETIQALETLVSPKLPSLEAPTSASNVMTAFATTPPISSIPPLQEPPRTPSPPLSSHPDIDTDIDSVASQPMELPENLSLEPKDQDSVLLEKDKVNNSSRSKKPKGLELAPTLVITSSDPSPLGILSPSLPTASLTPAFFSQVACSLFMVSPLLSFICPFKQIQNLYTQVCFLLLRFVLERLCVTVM
# How it was run: as §1
# ETV2 = biological target: T10, ETV2 (Homo sapiens, UniProt O00321 1-342); conditions: protein: recombinant; tags: N-terminal GST; dsDNA, one strand shown
# T10 sequence: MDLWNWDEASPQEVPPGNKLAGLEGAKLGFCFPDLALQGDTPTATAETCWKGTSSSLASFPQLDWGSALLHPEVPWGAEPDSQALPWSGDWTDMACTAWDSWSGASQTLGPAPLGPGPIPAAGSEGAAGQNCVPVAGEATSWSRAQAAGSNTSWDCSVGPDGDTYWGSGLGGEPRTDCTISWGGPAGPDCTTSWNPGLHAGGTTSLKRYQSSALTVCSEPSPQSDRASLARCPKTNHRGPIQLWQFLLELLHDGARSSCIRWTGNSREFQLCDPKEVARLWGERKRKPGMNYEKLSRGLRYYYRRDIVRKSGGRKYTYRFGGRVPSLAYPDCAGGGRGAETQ
# How it was run: as §1
# ELF3 = biological target: T11, ELF3 (Homo sapiens, UniProt P78545 1-371); conditions: protein: recombinant; tags: N-terminal GST; dsDNA, one strand shown
# T11 sequence: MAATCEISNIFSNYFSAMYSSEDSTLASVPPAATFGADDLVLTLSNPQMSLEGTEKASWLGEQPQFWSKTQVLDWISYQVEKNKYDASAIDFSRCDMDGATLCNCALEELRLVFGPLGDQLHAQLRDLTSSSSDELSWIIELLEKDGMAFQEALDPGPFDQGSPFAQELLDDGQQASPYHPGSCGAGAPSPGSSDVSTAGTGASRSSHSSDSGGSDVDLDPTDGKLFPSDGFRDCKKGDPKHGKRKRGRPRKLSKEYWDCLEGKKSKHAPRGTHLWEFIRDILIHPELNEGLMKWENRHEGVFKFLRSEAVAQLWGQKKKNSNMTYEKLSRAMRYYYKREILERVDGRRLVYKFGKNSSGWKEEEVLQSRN
# How it was run: as §1
# ETV1 = ETV1 (Homo sapiens, UniProt P50549 1-477); conditions: protein: recombinant; tags: N-terminal GST; dsDNA, one strand shown
# Chain of ETV1 (P50549 whole entry): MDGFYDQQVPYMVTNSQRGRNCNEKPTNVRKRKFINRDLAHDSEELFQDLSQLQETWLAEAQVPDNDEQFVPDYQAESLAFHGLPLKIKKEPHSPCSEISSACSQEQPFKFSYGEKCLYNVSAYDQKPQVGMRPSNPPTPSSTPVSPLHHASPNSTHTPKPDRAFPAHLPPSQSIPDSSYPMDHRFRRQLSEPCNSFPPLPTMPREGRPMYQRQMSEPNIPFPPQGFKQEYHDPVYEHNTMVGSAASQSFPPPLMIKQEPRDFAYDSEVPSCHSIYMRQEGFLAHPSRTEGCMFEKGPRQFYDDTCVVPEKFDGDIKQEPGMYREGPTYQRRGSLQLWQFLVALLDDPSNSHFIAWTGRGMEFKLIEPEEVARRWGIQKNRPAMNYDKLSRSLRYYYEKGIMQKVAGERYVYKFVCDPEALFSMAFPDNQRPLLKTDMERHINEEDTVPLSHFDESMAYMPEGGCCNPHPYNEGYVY
# How it was run: as §1
sequence,measurement,setting,value
GCTATG,binding signal,FLI1,"1.16 fold enrichment (6-mer frequency, TF over GST control)"
same,binding signal,ELK1,"1.13 fold enrichment (6-mer frequency, TF over GST control)"
same,binding signal,GABPA,"1.26 fold enrichment (6-mer frequency, TF over GST control)"
same,binding signal,ERG,"1.11 fold enrichment (6-mer frequency, TF over GST control)"
same,binding signal,ELF1,"1.22 fold enrichment (6-mer frequency, TF over GST control)"
same,binding signal,EHF,"1.21 fold enrichment (6-mer frequency, TF over GST control)"
same,binding signal,SPI1,"1.13 fold enrichment (6-mer frequency, TF over GST control)"
same,binding signal,SPIB,"1.31 fold enrichment (6-mer frequency, TF over GST control)"
same,binding signal,ELK3,"1.15 fold enrichment (6-mer frequency, TF over GST control)"
same,binding signal,FEV,"1.15 fold enrichment (6-mer frequency, TF over GST control)"
same,binding signal,ETV5,"1.13 fold enrichment (6-mer frequency, TF over GST control)"
same,binding signal,HSF1,"1.07 fold enrichment (6-mer frequency, TF over GST control)"
same,binding signal,SPIC,"1.22 fold enrichment (6-mer frequency, TF over GST control)"
same,binding signal,ELF4,"1.08 fold enrichment (6-mer frequency, TF over GST control)"
same,binding signal,ELK4,"1.15 fold enrichment (6-mer frequency, TF over GST control)"
same,binding signal,ETV2,"1.38 fold enrichment (6-mer frequency, TF over GST control)"
same,binding signal,ELF3,"1.18 fold enrichment (6-mer frequency, TF over GST control)"
same,binding signal,ETV1,"1.17 fold enrichment (6-mer frequency, TF over GST control)"
